Source: PubChem (several laboratories)
Only some compounds are listed: those with a hit (about 2.4% of all), similar ones and a draw of the others.
A3G deaminase: blocks human APOBEC3G single-stranded DNA deamination; Q9HC16; recombinant A3G, ssDNA deamination FAM/TAMRA fluorescence; inhibition, % at 20 µM; hit rate 0.28% among 330,000;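 active = inhibition of at least 40% at 20 µM, with no more than 30% in the related APOBEC3A deaminase screen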
Target sequence (Q9HC16 whole entry, looked up): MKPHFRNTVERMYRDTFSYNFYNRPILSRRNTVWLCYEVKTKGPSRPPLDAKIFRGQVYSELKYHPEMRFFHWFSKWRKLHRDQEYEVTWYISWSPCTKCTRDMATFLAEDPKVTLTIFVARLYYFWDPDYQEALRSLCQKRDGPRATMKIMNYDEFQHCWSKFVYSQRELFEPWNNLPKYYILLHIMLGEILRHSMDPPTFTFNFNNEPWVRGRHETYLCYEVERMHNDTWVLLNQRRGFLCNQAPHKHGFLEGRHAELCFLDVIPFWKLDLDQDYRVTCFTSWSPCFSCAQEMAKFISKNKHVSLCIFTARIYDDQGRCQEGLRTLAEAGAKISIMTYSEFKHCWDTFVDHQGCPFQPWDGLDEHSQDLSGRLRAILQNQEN
CendR NRP1 mod: modulators of CendR peptide binding to human neuropilin-1. O14786. FAM-RPARPAR peptide binding to NRP-1, fluorescence polarization. inhibition, % at 25 µM. hit rate 0.85% among 360,000;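 active = inhibition or corrected inhibition above about 18%, plus a signal ratio from 0.5 to 1.5, limit read from the data, passing the limit was not always enough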
A3A deaminase: blocks human APOBEC3A ssDNA deamination; inhibition, % at 20 µM; AID 493011; hit rate 0.41% among 330,000; recombinant A3A, FAM/TAMRA ssDNA deamination fluorescence;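 active = at least 40% inhibition at 20 µM here, with at most 30% in a related deaminase screen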
ADAM17 inh: ADAM17 inhibition, QFRET primary screen; P78536; recombinant ADAM17, EDANS/DABCYL FRET peptide cleavage; inhibition, % at 6.95 µM; hit rate 0.83% among 370,000;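 active = inhibition above the mean of compounds lying between control limits plus 3 SD, set per campaign, cut at about 8.5% in these data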
ADAM10 inh: inhibits human ADAM10 | O14672 | recombinant ADAM10, EDANS/DABCYL FRET peptide cleavage, 3 h | inhibition, % at 7 µM | hit rate 0.62% among 370,000 | AID 720582;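 active = inhibition above a per-campaign cutoff equal to the mean of compounds falling between control-based bounds plus 3 SD, cut at about 20% in these data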
A3G conf: confirmation of human APOBEC3G DNA deaminase inhibitors | shares compounds with A3G deaminase | recombinant A3G ssDNA deaminase, UDG/FAM-TAMRA fluorescence | inhibition, % at 20 µM | hit rate 72% among 890 | AID 493152;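 active = inhibition reaching a set limit in any replicate at 20 µM, the limit being 80% of the first screen's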
UDG A3G counter: counter-screen for APOBEC3G inhibitors: E. coli UDG | 710 tested, under 10 active | AID 504715 | inhibition, % at 20 µM | shares compounds with A3G deaminase | UDG counterscreen, FAM/TAMRA oligo fluorescence;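 active = compounds giving 40% or more inhibition at 20 µM in any one of the three replicates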;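 note: inhibitors lower the FAM signal released by uracil excision and alkaline cleavage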
Each line names hits and unclear results; the compound was inactive in the other large screens (follow-up assays come after a bar, where shown).

CN(Cc1ccccc1)C(=O)OCc1cn(Cc2cccc(F)c2)nn1	none (no result: A3G deaminase, CendR NRP1 mod, A3A deaminase)
O=C1/C(=C\c2cccc(O)c2O)SC(=S)N1Cc1ccccc1	A3G deaminase 62 | A3G conf 59 | UDG A3G counter inactive
Cc1cc(NC(=O)COC(=O)c2cccc(S(=O)(=O)N3CCOCC3)c2)no1	none
COc1nc(OC)nc(N2CCC(C(=O)NCc3cccc(OC)c3OC)CC2)n1	none (no result: A3G deaminase, CendR NRP1 mod, A3A deaminase)
Cn1c(-c2sc3ccccc3c2Cl)n[nH]c1=S	A3G deaminase 41 | A3G conf 63 | UDG A3G counter inactive
CC(=O)Oc1cccc(/C=c2\sc3nc(-c4ccco4)nn3c2=O)c1	none
C=CCn1c(-c2sc3nc(C)cc(C)c3c2N)n[nH]c1=S	A3G deaminase 49 | A3G conf 77 | UDG A3G counter inactive
COc1cc(OC)c(C2CC(=O)N3CN(c4ccccc4C)CSC3=C2C#N)cc1OC (centres undefined)	A3G deaminase 44 (no result: CendR NRP1 mod) | A3G conf inactive
Cc1ccc(NC(=O)c2nc[nH]c2C(=O)NCCCCCNC(=O)OC(C)(C)C)cc1	none
O=[N+]([O-])c1ccc2c(c1)ncn2-c1ccccc1	none (no result: A3G deaminase, A3A deaminase)
Cc1ccc(/C=C/C(=O)NC2CCCCCCC2)o1	A3G deaminase 49.8 | A3G conf 37.6 | UDG A3G counter inactive
COc1ccc(/C=N/n2c(-c3n[nH]c4c3CCC4)n[nH]c2=S)cc1OC	A3G deaminase 47.7 | A3G conf 60.6 | UDG A3G counter inactive
COc1ccc2c(c1)O/C(=C\c1ccco1)C2=O	none
COc1ccc(NC(=O)c2ccc3c(c2)NC(=O)CS3)cc1S(=O)(=O)Nc1ccc(Br)cc1	A3G deaminase 55.2 | A3G conf 30.0 | UDG A3G counter inactive
COc1ccc(OC)c(C2CC(=O)N3CN(c4ccccc4)CSC3=C2C#N)c1 (centres undefined)	A3G deaminase 46 | A3G conf 56 | UDG A3G counter inactive
CCCC1CCC2(CCCN2CCOC(=O)Nc2ccccc2C)CC1 (centres undefined)	none (no result: A3G deaminase, CendR NRP1 mod, A3A deaminase)
COc1cc(/C=N/n2c(-c3n[nH]c4c3CCC4)n[nH]c2=S)ccc1O	A3G deaminase 46.6 | A3G conf 57.9 | UDG A3G counter inactive
Cn1c(CSc2nc3ccccc3s2)n[nH]c1=S	A3G deaminase 48 | A3G conf 58 | UDG A3G counter inactive
C=CCn1c(-c2ccc3ncccc3c2)n[nH]c1=S	A3G deaminase 56 | A3G conf 60 | UDG A3G counter inactive
COc1ccc(N2C(=O)CC(Sc3n[nH]c(-c4ccccc4)n3)C2=O)cc1 (centres undefined)	A3G deaminase 53 | A3G conf 62 | UDG A3G counter inactive
COC(=O)C1=C(C)N(C)C(=NCc2ccc3c(c2)OCO3)NC1c1ccc(Cl)cc1 (centres undefined)	none (no result: A3G deaminase, CendR NRP1 mod, A3A deaminase)
COc1ccccc1-c1nc2n(n1)C(c1ccccc1Cl)C(C(N)=O)=C(C)N2 (centres undefined)	none
CCOc1ccc(C(=S)NC2CCCCC2)cc1OCC	A3G deaminase 56 | A3G conf 49 | UDG A3G counter inactive
Cn1c(-c2csc(-c3ccccc3)n2)n[nH]c1=S	A3G deaminase 45 | A3G conf 64 | UDG A3G counter inactive
COC(=O)C(NC(=O)c1ccc(F)cc1)(Nc1ncc(S(=O)(=O)c2ccc([N+](=O)[O-])cc2)s1)C(F)(F)F (centres undefined)	none
Cn1c(=O)n(C)c2cc(C(N)=O)ccc21	none
C[C@@H]1Cc2cc(O)cc(O)c2C(=O)O1	none (no result: A3G deaminase, CendR NRP1 mod, A3A deaminase)
O=C(Cn1c(=O)oc2ccccc21)Nc1n[nH]c(=S)s1	A3G deaminase 81 | A3G conf 90 | UDG A3G counter inactive
C[C@H](O)[C@@H]1C(=O)N2CCc3c([nH]c4cccc(-c5ccccc5)c34)[C@@H]2C[C@@H]1N(C)C(=O)Nc1ccccc1	none (no result: A3G deaminase, CendR NRP1 mod, A3A deaminase)
C=CCN1C[C@@H](COCc2ccccc2)Oc2cc(F)ccc2S1(=O)=O	none (no result: A3G deaminase, CendR NRP1 mod, A3A deaminase)
COc1ccc(C2CC(=O)N3CN(c4ccc(C)c(Cl)c4)CSC3=C2C#N)cc1 (centres undefined)	A3G deaminase 52 | A3G conf 52
CCN(CC)S(=O)(=O)c1cc(NC(=O)Cn2ncc(Cl)c(Cl)c2=O)ccc1C	A3G deaminase 55 | A3G conf inactive
O=C(Nc1ccc(C(F)(F)F)cc1)OC1CCC12CCC(c1ccccc1)CC2 (centres undefined)	none (no result: A3G deaminase, CendR NRP1 mod, A3A deaminase)
CC(=O)Nc1ccc(S(=O)(=O)NNC(=O)c2cccc(Cl)c2)cc1	A3G deaminase 75.6 | A3G conf inactive
